D1 PAM: Potentiators of Human D1 Dopamine Receptor: qHTS; HEK293 TREx D1 cells, calcium flux, dopamine EC20 potentiation; potentiation, % at 10 µM; actives 0.036% (n = 360,000); in the data active = potentiation above about 30%; also: 0% is about no effect
Target sequence (P21728 whole entry, looked up): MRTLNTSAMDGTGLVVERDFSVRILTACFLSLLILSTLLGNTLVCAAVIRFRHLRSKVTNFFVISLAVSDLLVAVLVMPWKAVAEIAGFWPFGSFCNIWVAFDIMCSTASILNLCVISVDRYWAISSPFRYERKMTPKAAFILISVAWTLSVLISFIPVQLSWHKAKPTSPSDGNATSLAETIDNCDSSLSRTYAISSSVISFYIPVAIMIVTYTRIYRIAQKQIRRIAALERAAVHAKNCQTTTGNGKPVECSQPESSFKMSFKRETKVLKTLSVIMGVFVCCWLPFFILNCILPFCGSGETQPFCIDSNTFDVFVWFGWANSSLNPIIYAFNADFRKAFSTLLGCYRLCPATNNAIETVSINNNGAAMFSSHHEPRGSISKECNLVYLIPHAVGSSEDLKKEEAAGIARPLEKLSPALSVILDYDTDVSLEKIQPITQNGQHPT
USP2a inh: qHTS Assay for Inhibitors of Ubiquitin-specific Protease USP2a Using CHOP2 as the Reporter. Potency, µM (highest dose often 38.3 µM), without a hit: top-dose activity change, negative = inhibition, most hits filed as inhibitors. actives 0.01% (n = 330,000). Ubiquitin carboxyl-terminal hydrolase 2 (Homo sapiens), O75604. USP2 core, Ub-CHOP2 coupled fluorogenic reporter, 485/531. AID 463254, 2010;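 also: potency is read from the fitted curve at half-maximal effect; plate controls were DMSO wells for no effect and full inhibition by NEM control for full effect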
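Deubiquitinase activity read as fluorescence (485/531 nm) after Ub-CHOP2 cleavage activates the enterokinase reporter on its substrate; USP2 core 10nM, Ub-CHOP2 and substrate 25nM each, 30min compound preincubation then 60min RT; data normalized to NEM, curves fitted.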
GALK inhibitor: qHTS Assay for Inhibitors of Human Galactokinase (GALK). P51570. Purified GALK, Kinase-Glo residual ATP luminescence. Potency, µM (series often up to 57.5 µM), without a hit: at the highest dose activity change, negative = inhibition, actives largely listed as inhibitors. actives 0.007% (n = 270,000); also: potency is read from the fitted curve at half-maximal effect; % is scaled to controls: 0 for no effect and ±100 for the full control effect
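Quantitative HTS: GALK 5 nM, ATP 35 uM, galactose 100 uM, 1 h room temperature, then luciferase-based ATP detection.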
D1 antagonist: Antagonist of Human D 1 Dopamine Receptor: qHTS. D(1A) dopamine receptor (Homo sapiens), P21728. HEK293 TREx D1 cells, calcium flux, dopamine EC80; hits give low values. activity change, negative = inhibition, % at 10 µM. actives 3.2% (n = 360,000). AID 504652, 2011; in the data active = activity change below about -30%; also: % is scaled to controls: 0 for no effect and ±100 for the full control effect
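Antagonism measured as reduced calcium response to an EC80 dopamine addition following 180 s compound pre-read; cells were inducible HEK293 Trex D1 plated overnight at 30 C, read kinetically at 1 cycle/sec.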
D1 agonist: Allosteric Agonists of the Human D1 Dopamine Receptor: qHTS; D(1A) dopamine receptor (Homo sapiens), P21728; HEK293 T-REx D1 cells, calcium flux, agonist mode; activation, % at 2 µM; actives 1% (n = 360,000); in the data active = activation above about 30%; also: 0% is about no effect
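Inducible HEK293 T-REx D1 cells, force-coupled to calcium signalling, were plated at 4000 cells/well with tetracycline and held overnight at 30 C. After no-wash calcium dye loading, compound-evoked calcium rise over 180 s flagged agonists.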
Eya2 phos inh: qHTS Assay for Inhibitors of the Phosphatase Activity of Eya2; Protein phosphatase EYA2 (Homo sapiens), O00167; recombinant Eya2, OMFP fluorescence dephosphorylation (OMFP is methylfluorescein phosphate); Potency, µM (series often up to 76.9 µM), inactives show at the highest dose activity, negative = inhibition, most hits filed as inhibitors; actives 0.006% (n = 330,000); AID 488837, 2010; also: potency is read from the fitted curve at half-maximal effect; % is scaled to controls: 0 for no effect and ±100 for the full control effect
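Eya2 (0.2 uM) preincubated 10 min at ambient with compound, then OMFP substrate added at 50 uM; 10 min reaction in 50 mM HEPES pH 7.5, 50 mM NaCl, 5 uM MgCl2, 0.05% BSA, 1 mM DTT. Fluorescence read at Ex 485/Em 525 nm.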
* hit, by the source's call; ? = inconclusive; nt = not tested or not shown; ! = not confirmed by another sample. Hits are enriched below; roughly 3.9% of the tested compounds scored in any of these assays. Unless noted, calls follow the shape of the dose curve; as a rule, active = well fitted inhibition curve with a large enough effect; inconclusive = small, poorly fitted or top-dose-only effect, or effect the other way; inactive = flat fitted curve, though single readings scatter.

SMILES | D1 PAM | USP2a inh | GALK inhibitor | D1 antagonist | D1 agonist | Eya2 phos inh
C=CCn1cc(C(=O)c2cc(Br)ccc2O)cc(C#N)c1=O | -3 | -3% | -1% | -21 | 9 | -13%
CN(C)CCCN1C(=O)c2cccc3c(Br)ccc(c23)C1=O | 3 | 5% | -1% | 26 | 8 | 11%
FC(F)(F)c1cc(N2CCNCC2)c2ccccc2n1 | -1 | -8% | -1% | 7 | 2 | 3%
CCOc1ccccc1CNCc1c(C(=O)O)c(C)n(Cc2ccc(Cl)cc2)c1C | 0 | nt | nt | -67* | -1 | nt
N#Cc1nc(Nc2ccc(F)cc2)nc(NC2CCCC2)n1 | -7 | nt | nt | -9 | 10 | nt
O=C1c2ccccc2S(=O)(=O)N1CC1CC(c2ccc(Cl)cc2)=NO1 (configuration not stated) | -3 | 1% | nt | -34* | 7 | 0%
Cc1ccc(C)c(Cn2c(=O)cc(C)c3c(C)nn(C)c32)c1 | -4 | nt | nt | -9 | 11 | nt
COc1cc(OC)c(NC(=O)CSCc2nc(-c3ccc(OC)c(OC)c3)no2)cc1Cl | -1 | nt | nt | 5 | 0 | nt
CN1CCN(S(=O)(=O)c2ccc(NC(=S)NC(=O)C3CCCC3)cc2)CC1 | -6 | 0% | -3% | -45* | 0 | 7%
Cc1cc(-n2c(C)nc3ccccc3c2=O)ccc1NC(=O)c1ccc([N+](=O)[O-])cc1 | -1 | nt | nt | nt | 2 | nt
CCc1cccc(N2C(=O)CSC23C(=O)N(Cc2ccccc2F)c2ccccc23)c1 (configuration not stated) | 0 | nt | nt | 3 | 7 | nt
Cc1ccc(NC(=O)CCSc2ccccc2)c(C)c1 | 5 | 1% | -2% | -30* | 0 | 0%
Cc1cc(C)cc(OCC(=O)N2N=C(C(F)(F)F)CC2(O)C(C)(C)C)c1 (configuration not stated) | -6 | 2% | -3% | -12 | 34* | -20%
OCC1(Cc2ccccc2)CCN(Cc2cnc(-c3ccc(Cl)cc3)nc2)CC1 | -6 | -4% | 3% | 7 | 8 | -10%
Cc1noc(NS(=O)(=O)c2ccc(N/C=C\C(=O)c3cccc4ccccc34)cc2)c1C | -1 | ? | -4% | 19 | 43* | -1%
COc1ccc(OCC(=O)N2CCN(c3cccc(Cl)c3)CC2)cc1 | 0 | 1% | -3% | 5 | -1 | 6%
CCCCn1cc2c(c1-c1ccccc1Br)c(=O)n(C)c(=O)n2C | -1 | nt | nt | -10 | 0 | nt
O=C(Cn1c(=O)ccc2cc(S(=O)(=O)N3CCCC3)ccc21)Nc1ccccc1 | -2 | nt | nt | -1 | 1 | nt
CCOC(=O)C1=C(N)Oc2c(oc(CO)cc2=O)C1c1c(F)cccc1Cl (configuration not stated) | 2 | 0% | -2% | -64* | 0 | -2%
COc1ccc(C(NC(=O)c2cccc(F)c2)c2ccccc2)cc1 (configuration not stated) | -6 | -1% | 1% | -31* | 12 | -1%
CN(C)CC(CCC(CN(C)C)C(=O)c1ccccc1)C(=O)c1ccccc1 (configuration not stated) | 0 | 5% | -2% | 6 | 3 | -2%
O=[N+]([O-])c1ccc(NC(=S)N2CCN(c3ccc(F)cc3)CC2)cc1 | -10 | 0% | 2% | 19 | 4 | 9%
CCOC(=O)C1C(c2cccc(Cl)c2Cl)NC(=O)NC1(O)C(F)(F)F (configuration not stated) | -4 | 1% | 1% | -59* | -3 | 1%
O=C(COC(=O)CCC(=O)c1ccc(F)cc1)NCc1ccco1 | -8 | 3% | 16% | -32* | 0 | -3%
COc1cc(NC(=O)c2cc([N+](=O)[O-])ccc2N2CCOCC2)ccc1NC(=O)c1ccco1 | -4 | 0% | -3% | -20 | 1 | -14%
SMILES | D1 PAM | USP2a inh | GALK inhibitor | D1 antagonist | D1 agonist | Eya2 phos inh
CCOc1cccc(C(=O)Nc2ccc(N3CCN(S(C)(=O)=O)CC3)cc2)c1 | -7 | 5% | 0% | 2 | 0 | 16%
OC(CNCC1CCCO1)Cn1c2ccccc2c2ccccc21 (configuration not stated) | -4 | -1% | -2% | 1 | 11 | -3%
Cc1cc(NC(=O)COC(=O)CCS(=O)(=O)c2ccc(Cl)cc2)no1 | -1 | 2% | 17% | 9 | 1 | 4%
COc1cc(C(=S)N2CCOCC2)ccc1OC(=O)c1cc([N+](=O)[O-])c(C)c([N+](=O)[O-])c1 | 11 | 1% | 2% | 0 | 4 | 5%
O=C(COC(=O)COc1cccc(C(F)(F)F)c1)Nc1ccc(N2CCOCC2)cc1 | -9 | 2% | nt | -40* | 7 | 13%
COc1ccc(C)cc1Nc1n[n+](-c2ccccc2)c(-c2cc(OC)c(OC)cc2Br)s1 | -5 | 1% | nt | 5 | 4 | 1%
Cc1ccc(Cl)c2sc(N3CCN(C(=O)C4CC4)CC3)nc12 | 4 | nt | nt | nt | -2 | nt
Oc1ccc(/C=C/c2ccc3cccc(O)c3n2)cc1Br | 5 | 3% | -5% | -11 | 37* | 11%
Cn1c(=O)c2c(nc(NCc3ccc4c(c3)OCO4)n2Cc2ccccc2Cl)n(C)c1=O | 0 | -1% | 1% | -81* | 1 | -2%
CNS(=O)(=O)c1cn(CC(=O)N2CCN(c3cccc(C)c3C)CC2)cc1S(=O)(=O)NC | 0 | nt | nt | -12 | 0 | nt
Cc1cc(C)c(S(=O)(=O)NCC(c2ccco2)S(=O)(=O)c2cccs2)c(C)c1 (configuration not stated) | 3 | nt | nt | nt | 1 | nt
O=S(=O)(c1ccc(NC2CCCc3ccccc32)nc1)N1CCOCC1 (configuration not stated) | -4 | 3% | 1% | -7 | 6 | -11%
Cc1cc(C)nc(Nc2ncc(O)n2-c2ccc(C)c(C)c2)n1 | 11 | 1% | -4% | 0 | 2 | -13%
N[C@@H](Cn1ccc(=O)c(O)c1)C(=O)O | nt | nt | nt | nt | nt | 4%
CCN(CC)S(=O)(=O)c1ccc(N2CCCCC2)c(NC(=O)/C(C#N)=C/c2ccc(OC)cc2)c1 | 5 | 0% | -4% | 0 | 4 | 0%
Cn1cc(S(=O)(=O)c2ccccc2)c(=O)c2cc(F)c(N3CCOCC3)cc21 | -5 | 4% | -1% | -85*! | 10 | -6%
Oc1cc2c(cc1O)C(c1ccccc1)CNCC2 (configuration not stated) | nt | nt | nt | nt | nt | 0%
Cn1nnnc1SCC(=O)NC(=O)Cc1ccccc1 | 1 | -10% | 0% | -44* | 1 | -10%

From PubChem
